Measurements taken from PubChem BioAssay (NCATS).
Where “and” joins values, the source holds several entries; their conditions need not be identical. Equal values may be shown once. Results filed as inconclusive are left out. A call without a number means that no potency is given here. Calls of active or inactive are those of the source. Calls follow the shape of the full dose curve.

Tests used:
[1] = Primary qHTS for Huh7 cytotoxicity: counterscreen for inhibitors of MERS-S pseudotyped particle cell entry (AID 1479147); settings: cell viability read-out; series mostly up to 57.1 µM
[2] = Primary qHTS for inhibitors of MERS-S pseudo-typed particle cell entry (AID 1479149); settings: MERS-S pseudotyped particle entry, luciferase; series mostly up to 57.1 µM; also: nearly all actives have a fitted effect of over 60% in size
[3] = Primary qHTS for Vero E6 cytotoxicity: counterscreen for inhibitors of SARS-S pseudo-typed particle cell entry (AID 1479150); settings: cell viability; series mostly up to 57.1 µM
[4] = Cytotoxicity counterscreen for inhibitors of SARS-CoV-2 cell entry (AID 1645845); settings: cell viability (SARS-CoV-2 entry assay cells); series mostly up to 57.1 µM; also: nearly all actives have a fitted effect of over 50% in size
Summary of the method: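 HEK293-ACE2 cells (Expi293F stably expressing human ACE2) seeded overnight, then compound for 1 h plus 48 h at 37C. Viability as ATP content by luminescence; normalized to wells with cells and media-only wells.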

[5] = Primary qHTS to identify inhibitors of SARS-CoV-2 cell entry (AID 1645846); settings: SARS-CoV-2 pseudovirus cell entry assay, luminescence; activity change, negative = inhibition: at 57.1 µM (top of the series) unless noted; series mostly up to 57.1 µM; also: nearly all actives have a fitted effect of over 45% in size
Summary of the method: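 HEK293 cells stably expressing human ACE2, pre-treated 1 h with compound, then infected with MLV particles pseudotyped with Wuhan-Hu-1 spike (C-terminal 19-aa truncation). Luciferase luminescence after 48 h at 37 °C, normalised to spike PP and bald PP.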

## CCCC(=O)Nc1ccc(OCC(O)CNC(C)C)c(C(C)=O)c1 (stereo not given)
[1]
  Potency: inactive
[2]
  Potency: inactive
[3]
  Potency: inactive
[4]
  Potency: inactive
[5]
  activity change, negative = inhibition: 4.12%

## C[C@@H](O)[C@H]1C(=O)N2C(C(=O)O)=C(S[C@@H]3CN[C@H](CNS(N)(=O)=O)C3)[C@H](C)[C@H]12
[1]
  Potency: inactive
[2]
  Potency: inactive
[3]
  Potency: inactive
[4]
  Potency: inactive
[5]
  activity change, negative = inhibition: -25.7%

## CC(C)(C#N)c1cc(Cn2cncn2)cc(C(C)(C)C#N)c1
[1]
  Potency: inactive
[2]
  Potency: inactive
[3]
  Potency: inactive
[4]
  Potency: inactive
[5]
  Potency: inactive

## OC(Cn1cncn1)(Cn1cncn1)c1ccc(F)cc1F
[1]
  Potency: inactive
[2]
  Potency: inactive
[3]
  Potency: inactive
[4]
  Potency: inactive
[5]
  activity change, negative = inhibition: -13.6% and -9.57%

## CCN1CCN(C(=O)N[C@@H](C(=O)N[C@@H]2C(=O)N3C(C(=O)O)=C(CSc4nnnn4C)CS[C@H]23)c2ccc(O)cc2)C(=O)C1=O
[1]
  Potency: inactive
[2]
  Potency: inactive
[3]
  Potency: inactive
[4]
  Potency: inactive
[5]
  Potency: inactive

## C[C@H]1[C@H](NC(=O)/C(=N/OC(C)(C)C(=O)O)c2csc(N)n2)C(=O)N1S(=O)(=O)O (stereo in doubt)
[1]
  Potency: inactive
[2]
  Potency: inactive
[3]
  Potency: inactive
[4]
  Potency: inactive
[5]
  Potency: inactive

## OCCN1C[C@H](O)[C@@H](O)[C@H](O)[C@H]1CO
[1]
  Potency: inactive
[2]
  Potency: inactive
[3]
  Potency: inactive
[4]
  Potency: inactive
[5]
  activity change, negative = inhibition: -28.6% and -30.5%

## CCCCc1nc(Cl)c(CO)n1Cc1ccc(-c2ccccc2-c2nn[nH]n2)cc1
[1]
  Potency: inactive
[2]
  Potency: inactive
[3]
  Potency: inactive
[4]
  Potency: inactive
[5]
  Potency: inactive

## CCOc1ccccc1OCCN[C@H](C)Cc1ccc(OC)c(S(N)(=O)=O)c1
[1]
  Potency: inactive
[2]
  Potency: inactive
[3]
  Potency: inactive
[4]
  Potency: inactive
[5]
  activity change, negative = inhibition: -21.5%

## Cc1cc(C)cc(OCC2CNC(=O)O2)c1 (stereo not given)
[1]
  Potency: inactive
[2]
  Potency: inactive
[3]
  Potency: inactive
[4]
  Potency: inactive
[5]
  Potency: inactive

## CCC1C(=O)OCC1Cc1cncn1C (stereo not given)
[1]
  Potency: inactive
[2]
  Potency: inactive
[3]
  Potency: inactive
[4]
  Potency: inactive
[5]
  activity change, negative = inhibition: 2.21%

## CC(C)[N+](C)(CCOC(=O)C1c2ccccc2Oc2ccccc21)C(C)C
[1]
  Potency: inactive
[2]
  Potency: inactive
[3]
  Potency: inactive
[4]
  Potency: inactive
[5]
  activity change, negative = inhibition: 2.34%

## CN(C/C=C/C#CC(C)(C)C)Cc1cccc2ccccc12
[1]
  Potency: inactive
[2]
  Potency: inactive
[3]
  Potency: inactive
[4]
  Potency: inactive
[5]
  activity change, negative = inhibition: -3.95%

## O=C(O)P(=O)(O)O
[1]
  Potency: inactive
[2]
  Potency: inactive
[3]
  Potency: inactive
[4]
  Potency: inactive
[5]
  Potency: inactive

## COc1cc(NC(C)CCCN)c2ncccc2c1 (stereo not given)
[1]
  Potency: inactive
[2]
  Potency: inactive
[3]
  Potency: inactive
[4]
  Potency: inactive
[5]
  activity change, negative = inhibition: 2.06%

## O=C1OCCN1/N=C/c1ccc([N+](=O)[O-])o1
[1]
  Potency: inactive
[2]
  Potency: inactive
[3]
  Potency: inactive
[4]
  Potency: inactive
[5]
  Potency: inactive

## CC(C)(C)NC(=O)[C@@H]1CN(Cc2cccnc2)CCN1C[C@@H](O)C[C@@H](Cc1ccccc1)C(=O)N[C@H]1c2ccccc2C[C@H]1O
[1]
  Potency: inactive
[2]
  Potency: inactive
[3]
  Potency: inactive
[4]
  Potency: inactive
[5]
  activity change, negative = inhibition: 4.24%

## CC1(C)S[C@@H]2[C@H](NC(=O)C(C(=O)O)c3ccccc3)C(=O)N2[C@H]1C(=O)O (stereo not given in full)
[1]
  Potency: inactive
[2]
  Potency: inactive
[3]
  Potency: inactive
[4]
  Potency: inactive
[5]
  Potency: inactive

## c1cnc2cc3c(cc2n1)C1CNCC3C1
[1]
  Potency: inactive
[2]
  Potency: inactive
[3]
  Potency: inactive
[4]
  Potency: inactive
[5]
  activity change, negative = inhibition: -6.05% and -6%

## Nc1cc(-c2ccncc2)c[nH]c1=O
[1]
  Potency: inactive
[2]
  Potency: inactive
[3]
  Potency: inactive
[4]
  Potency: inactive
[5]
  Potency: inactive

## O=c1n(CCCN2CCN(c3cccc(Cl)c3)CC2)nc2ccccn12
[1]
  Potency: inactive
[2]
  Potency: inactive
[3]
  Potency: inactive
[4]
  Potency: inactive
[5]
  activity change, negative = inhibition: -23.8%

## Cc1ccnc2c1NC(=O)c1cccnc1N2C1CC1
[1]
  Potency: inactive
[2]
  Potency: inactive
[3]
  Potency: inactive
[4]
  Potency: inactive
[5]
  activity change, negative = inhibition: -19.4%

## NCCCC(O)(P(=O)(O)O)P(=O)(O)O
[1]
  Potency: inactive
[2]
  Potency: inactive
[3]
  Potency: inactive
[4]
  Potency: inactive
[5]
  activity change, negative = inhibition: -4.6% and -17.5%

## N[C@@H](C(=O)N[C@@H]1C(=O)N2C(C(=O)O)=C(Cl)CS[C@H]12)c1ccccc1
[1]
  outcome: inactive [at 11.4 µM]
[2]
  outcome: inactive [at 11.4 µM]
[3]
  outcome: inactive [at 11.4 µM]
[4]
  outcome: inactive [at 11.3 µM]
[5]
  outcome: inactive [at 11.3 µM]

## NC(=O)C(c1ccccc1)(c1ccccc1)[C@@H]1CCN(CCc2ccc3c(c2)CCO3)C1
[1]
  Potency: inactive
[2]
  Potency: inactive
[3]
  Potency: inactive
[4]
  Potency: inactive
[5]
  activity change, negative = inhibition: -1.98%

## O=P(O)(O)C(O)(Cc1cccnc1)P(=O)(O)O
[1]
  Potency: inactive
[2]
  Potency: inactive
[3]
  Potency: inactive
[4]
  Potency: inactive
[5]
  activity change, negative = inhibition: 4.27% and -14.8%

## NS(=O)(=O)c1cc2c(cc1C(F)(F)F)NCNS2(=O)=O
[1]
  Potency: inactive
[2]
  Potency: inactive
[3]
  Potency: inactive
[4]
  Potency: inactive
[5]
  Potency: inactive

## N=c1nc(N2CCCCC2)cc(N)n1O
[1]
  Potency: inactive
[2]
  Potency: inactive
[3]
  Potency: inactive
[4]
  Potency: inactive
[5]
  activity change, negative = inhibition: -11.3%

## NC(=O)N1c2ccccc2CC(=O)c2ccccc21
[1]
  Potency: inactive
[2]
  Potency: inactive
[3]
  Potency: inactive
[4]
  Potency: inactive
[5]
  Potency: inactive
